# Assay results: PubChem BioAssay (EPA / NIEHS)
# Some structures have more than one record in an assay (separate samples or runs), and their calls can disagree. The source made the active and inactive calls. The calls were made as follows: active = hit-call score of the fitted dose curve at least 0.9, where 1 is the maximum; inactive = score below 0.9.
# Tests used:
# [1] = BSK_MyoF_SRB: Viability Assessment in the BioMAP Diversity Plus: MyoF Assay (AID 2284267); conditions: primary human lung fibroblasts;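 also: total protein by SRB absorbance in parallel cultures as cytotoxicity measure; cells assessed 24 h after compound addition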
# Summary of the method: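 Cytotoxicity in primary human lung fibroblasts is gauged by SRB total-protein staining 24 h after dosing, with DMSO as the negative control.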
# [2] = read-out: Matrix Metallopeptidase 1 (MMP1), MMP1 (gene 4312); test: BSK_MyoF_MMP1: BioMAP Diversity Plus: MyoF Assay for Matrix Metallopeptidase 1 (MMP1) Biomarker Activity (AID 2284268); conditions: primary human lung fibroblasts
# Summary of the method: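 Cells: human lung fibroblasts. Exposure: 24 h chemical dosing. Detection: ELISA for MMP1. Analysis: upward fitting against DMSO negative control.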
# [3] = read-out: TIMP metallopeptidase inhibitor 1 (TIMP1), TIMP1 (gene 7076); test: BSK_MyoF_TIMP1: BioMAP Diversity Plus: MyoF Assay for TIMP metallopeptidase inhibitor 1 (TIMP1) Biomarker Activity (AID 2284269); conditions: primary human lung fibroblasts
# Summary of the method: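 Fibroblasts from human lung are dosed with chemical, cultured 24 h, and assayed for TIMP-1 by ELISA. Increases over the DMSO baseline are scored, with SRB total-protein staining run in parallel for cytotoxicity.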
# [4] = IUF_NPC2c_oligodendrocyte_migration_120hr: Leibniz Research Institute for Environmental Medicine (IUF) 120-hour Neural Progenitor Cell Migration Assay for Oligodendrocyte Migration (NPC2c) (AID 2284297);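 also: O4-positive oligodendrocyte migration distance divided by radial glia migration distance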
# Summary of the method: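 hNPC spheres (GW 16-19 cortex), PDL/laminin, DMEM/F12 3:1 + 1% N2, 37C. Dosing day 0–5, half feed day 3, DMSO ≤0.1%. Fixed 120 h; O4 ICC + Hoechst, HCI. Readout: mean oligodendrocyte distance from sphere edge / radial glia distance.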
# [5] = IUF_NPC2a_radial_glia_migration_120hr: Leibniz Research Institute for Environmental Medicine (IUF) 120-hour Neural Progenitor Cell Migration Assay for Radial Glia Migration (NPC2a) (AID 2284298)
# Summary of the method: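 Hoechst-stained nuclei imaged at 120 h; algorithm maps sphere core by densest nuclei, sets migration edge at density threshold, gives radial glia migration distance (um) per well vs DMSO. hNPC spheres (0.3 mm), PDL/laminin, DMEM/F12 3:1 + 1% N2.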
# [6] = IUF_NPC2a_radial_glia_migration_72hr: Leibniz Research Institute for Environmental Medicine (IUF) 72-hour Neural Progenitor Cell Migration Assay for Radial Glia Migration (NPC2a) (AID 2284299)
# Summary of the method: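 Migration out of plated human neural progenitor spheres is scored at 72 h as the distance in um from the sphere core edge to the edge of the migration area. Values are the mean of four manual measurements per well, normalised to DMSO.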
# [7] = IUF_NPC2b_neuronal_migration_120hr: Leibniz Research Institute for Environmental Medicine (IUF) 120-hour Neural Progenitor Cell Migration Assay for Neuron Migration (NPC2b) (AID 2284300)
# Summary of the method: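 hNPC spheres, PDL/laminin, DMEM:F12 3:1 + 1% N2, 37C/5% CO2; 7 concentrations + solvent control (DMSO ≤0.1%), 5 d exposure, half-feed day 3. Fix 120 h, TUBB3 ICC, HCI: mean neuron migration distance ÷ glia distance.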
# [8] = IUF_NPC3_neuronal_differentiation_120hr: Leibniz Research Institute for Environmental Medicine (IUF) 120-hour Neuronal Differentiation Assay (NPC3) (AID 2284301)
# Summary of the method: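 Human fetal (GW 16-19) neural progenitor spheres (0.3 mm) plated on poly-D-lysine/laminin in N2 differentiation medium, exposed 120 h at 37C with half-medium renewal day 3; 7 concentrations. TUBB3+ cells as % of Hoechst nuclei, CNN-identified; DMSO baseline.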
# [9] = IUF_NPC4_neurite_length_120hr: Leibniz Research Institute for Environmental Medicine (IUF) 120-hour Neuronal Morphology Assay for Neurite Length (NPC4) (AID 2284302)
# Summary of the method: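 Human fetal neural progenitor spheres (0.3 mm) plated on poly-D-lysine/laminin in N2 differentiation medium, exposed from day 0 for 120 h with half-medium refresh at day 3, 37C. Mean neurite length (um) of TUBB3-positive neurons from skeletonized immunostaining images; DMSO ≤0.1%.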
# [10] = read-out: Intercellular Adhesion Molecule 1 (ICAM1), ICAM1 (gene 3383); test: BSK_BE3C_ICAM1: BioMAP Diversity Plus: BE3C Assay for Intercellular Adhesion Molecule 1 (ICAM1) Biomarker Activity (AID 2284278); conditions: primary human bronchial epithelial cells;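 also: cell-surface ICAM-1 protein level quantified by ELISA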
# Summary of the method: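 Measured by ELISA: ICAM-1 expressed by primary human bronchial epithelial cells 24 h after compound treatment, with upward-direction fitting versus DMSO vehicle.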
# [11] = read-out: Interferon-inducible T-cell alpha chemoattractant (ITAC), CXCL11 (gene 6373); test: BSK_BE3C_ITAC: BioMAP Diversity Plus: BE3C Assay for Interferon-inducible T-cell alpha chemoattractant (ITAC) Biomarker Activity (AID 2284279); conditions: primary human bronchial epithelial cells
# Summary of the method: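 BE3C cells (human primary bronchial epithelium), 24 h compound exposure, I-TAC by ELISA, DMSO = negative control/baseline, positive fitting direction.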
# [12] = read-out: Interleukin-8 (IL8), CXCL8 (gene 3576); test: BSK_BE3C_IL8: BioMAP Diversity Plus: BE3C Assay for Interleukin-8 (IL8) Biomarker Activity (AID 2284280); conditions: primary human bronchial epithelial cells
# Summary of the method: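 Primary human bronchial epithelial cells (BE3C system) exposed 24 h; IL-8 measured by ELISA and fitted in positive direction versus DMSO. Overt cytotoxicity assessed by SRB total-protein staining in parallel cultures.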
# [13] = read-out: Epidermal growth factor receptor (EGFR), EGFR (gene 1956); test: BSK_BE3C_EGFR: BioMAP Diversity Plus: BE3C Assay for Epidermal growth factor receptor (EGFR) Biomarker Activity (AID 2284281); conditions: primary human bronchial epithelial cells
# Summary of the method: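 Human primary bronchial epithelial cells (BE3C system) dosed with chemicals; EGFR measured by ELISA at 24 h, fitted in the positive direction relative to DMSO. Cytotoxicity tracked in parallel cultures by SRB total-protein staining.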
# KRT18 (gene 3875) = test: BSK_BE3C_Keratin818: BioMAP Diversity Plus: BE3C Assay for Keratin 818 Biomarker Activity (AID 2284282); conditions: primary human bronchial epithelial cells
# Summary of the method: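 BE3C: human bronchial epithelial primary cells, 24 h exposure, Keratin 8/18 ELISA; DMSO = negative control/baseline; cytotoxicity by parallel SRB stain (0.1% SRB after 10% TCA fixation, 560 nm).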
# [14] = read-out: Matrix Metallopeptidase 9 (MMP9), MMP9 (gene 4318); test: BSK_BE3C_MMP9: BioMAP Diversity Plus: BE3C Assay for Matrix Metallopeptidase 9 (MMP9) Biomarker Activity (AID 2284283); conditions: primary human bronchial epithelial cells
# Summary of the method: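 ELISA read-out of MMP-9 after 24 h compound exposure of human lung bronchial epithelial primary cells (BE3C). Fit in gain direction vs DMSO negative control; total protein by SRB in parallel cultures flagged overt cytotoxicity.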
# [15] = read-out: Plasminogen activator inhibitor-1 (PAI1), SERPINE1 (gene 5054); test: BSK_CASM3C_PAI1: BioMAP Diversity Plus: CASM3C Assay for Plasminogen activator inhibitor-1 (PAI1) Biomarker Activity (AID 2284284); conditions: primary human coronary artery smooth muscle cells;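 also: PAI-1 protein level measured by ELISA 24 h after dosing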
# [16] = read-out: Monocyte Chemoattractant Protein-1 (MCP1), CCL2 (gene 6347); test: BSK_hDFCGF_MCP1: BioMAP Diversity Plus: hDFCGF Assay for Monocyte Chemoattractant Protein-1 (MCP1) Biomarker Activity (AID 2284285); conditions: primary human foreskin fibroblasts
# Summary of the method: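 Human foreskin fibroblasts (hDFCGF system) were exposed to compound and secreted MCP-1 was measured by ELISA after 24 hours. Activity was fitted relative to DMSO. Cytotoxicity was checked by SRB total-protein staining in parallel cultures.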
# [17] = read-out: Intercellular Adhesion Molecule 1 (ICAM1), ICAM1 (gene 3383); test: BSK_hDFCGF_ICAM1: BioMAP Diversity Plus: hDFCGF Assay for Intercellular Adhesion Molecule 1 (ICAM1) Biomarker Activity (AID 2284287); conditions: primary human foreskin fibroblasts
# Summary of the method: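 Primary human foreskin fibroblasts (hDFCGF system) dosed with chemical; ICAM-1 quantified by ELISA at 24 h relative to DMSO. Parallel SRB total-protein staining to assess overt cytotoxicity.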
# [18] = read-out: TIMP metallopeptidase inhibitor 2 (TIMP2), TIMP2 (gene 7077); test: BSK_hDFCGF_TIMP2: BioMAP Diversity Plus: hDFCGF Assay for TIMP metallopeptidase inhibitor 2 (TIMP2) Biomarker Activity (AID 2284289); conditions: primary human foreskin fibroblasts
# Summary of the method: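 Primary human foreskin fibroblasts in the hDFCGF system, dosed for 24 h; TIMP-2 level measured by ELISA, fitted in the positive direction against DMSO; cytotoxicity checked in parallel by sulforhodamine B total protein staining.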
# [19] = read-out: Thrombomodulin, THBD (gene 7056); test: BSK_LPS_Thrombomodulin: BioMAP Diversity Plus: LPS Assay for Thrombomodulin Biomarker Activity (AID 2284296)
# Summary of the method: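 Human umbilical vein endothelial cells co-cultured with PBMC and stimulated with LPS; cell-surface thrombomodulin measured by ELISA 24 hours after compound. Gain or loss versus DMSO; cytotoxicity checked by SRB staining in parallel cultures.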
compound,measurement,setting,value
Cc1ccccc1OP(=O)(Oc1ccccc1)Oc1ccccc1,AC50,[1],20 µM (active)
same,AC50,[2],29.6 µM (active)
same,AC50,[3],0.0187 µM (active)
c1ccc(-c2cccc(-c3ccccc3)c2)cc1,AC50,[1],22.5 µM (active)
same,AC50,[2],8.44 µM (active)
same,outcome,[3],inactive
C=CC(Cl)CCl (centres undefined),AC50,[1],9.58 µM (active)
same,outcome,[2],inactive
same,AC50,[3],0.061 µM (active)
O=[N+]([O-])c1cccc2ccccc12,outcome,[1],inactive
same,outcome,[2],inactive
same,outcome,[3],inactive
O=S(=O)(c1ccc(Cl)cc1)c1cc(Cl)c(Cl)cc1Cl,outcome,[1],inactive
same,AC50,[2],20 µM (active)
same,outcome,[3],inactive
CCOP(=O)(OCC)OC(=CCl)c1ccc(Cl)cc1Cl,AC50,[1],30.4 µM (active)
same,AC50,[2],31.7 µM (active)
same,outcome,[3],inactive
Oc1c(Br)cc(Br)cc1Br,outcome,[1],inactive
same,AC50,[2],12.4 µM (active)
same,outcome,[3],inactive
CC(C)=CC1C(C(=O)OCc2cccc(Oc3ccccc3)c2)C1(C)C (centres undefined),outcome,[1],inactive
same,outcome,[2],inactive
same,outcome,[3],inactive
O=C(O)COc1cc(Cl)c(Cl)cc1Cl,outcome,[1],inactive
same,outcome,[2],inactive
same,outcome,[3],inactive
Cc1ccc(OP(=O)(Oc2ccc(C)cc2C)Oc2ccc(C)cc2C)c(C)c1,outcome,[1],inactive
same,AC50,[2],5.97 µM (active)
same,outcome,[3],inactive
CC(C)(C)c1cc([N+](=O)[O-])cc(C(C)(C)C)c1O,outcome,[1],inactive
same,outcome,[2],inactive
same,outcome,[3],inactive
N#CCCC(Br)(C#N)CBr (centres undefined),AC50,[1],14.1 µM (active)
same,outcome,[2],inactive
same,AC50,[3],20 µM (active)
O=c1oc2ccccc2c(O)c1C(CC(O)c1ccc(-c2ccc(Br)cc2)cc1)c1ccccc1 (centres undefined),AC50,[1],9.02 µM (active)
same,outcome,[2],inactive
same,AC50,[3],7.83 µM (active)
C[C@]12CC[C@@H](O)C[C@@H]1CC[C@@H]1[C@@H]2CC[C@]2(C)C(=O)CC[C@@H]12,outcome,[1],inactive
same,outcome,[2],inactive
same,outcome,[3],inactive
O=C(CCl)NCO,outcome,[1],inactive
same,outcome,[2],inactive
same,outcome,[3],inactive
Cc1cc(Cl)ccc1OC(C)C(=O)O (centres undefined),outcome,[1],inactive
same,outcome,[2],inactive
same,outcome,[3],inactive
OC(Cc1ccccc1Cl)(Cn1cncn1)C1(Cl)CC1 (centres undefined),outcome,[1],inactive
same,outcome,[2],inactive
same,outcome,[3],inactive
CC1(C)[C@H](C(=O)O[C@H](C#N)c2cccc(Oc3ccccc3)c2)[C@@H]1/C=C(\Cl)C(F)(F)F,outcome,[1],inactive
same,AC50,[2],3.39 µM (active)
same,outcome,[2],inactive
same,outcome,[3],inactive
same,outcome,[4],inactive
same,outcome,[5],inactive
same,outcome,[6],inactive
same,outcome,[7],inactive
same,outcome,[8],inactive
same,outcome,[9],inactive
C#CCOC(=O)/C=C(C)/C=C/CC(C)CCCC(C)C (centres undefined),outcome,[1],inactive
same,outcome,[2],inactive
same,outcome,[3],inactive
Cc1ccc2nc3sc(=O)sc3nc2c1,outcome,[1],inactive
same,AC50,[2],5 µM (active)
same,outcome,[3],inactive
O=C1C=CC(=O)c2ccccc21,AC50,[1],4.69 µM (active)
same,AC50,[2],10.1 µM (active)
same,AC50,[3],4.43 µM (active)
CCCCCCCCCCCCN(C)C,outcome,[1],inactive
same,outcome,[2],inactive
same,outcome,[3],inactive
Cc1cc(C(C)(C)c2ccc(O)c(C)c2)ccc1O,AC50,[1],13.7 µM (active)
same,AC50,[2],15.7 µM (active)
same,outcome,[3],inactive
CCN(CC)C(=O)C(Cl)=C(C)OP(=O)(OC)OC,outcome,[1],inactive
same,outcome,[2],inactive
same,outcome,[3],inactive
CCOP(=S)(OCC)OP(=S)(OCC)OCC,outcome,[1],inactive
same,outcome,[2],inactive
same,outcome,[3],inactive
CCOP(=S)(OCC)SCS(=O)(=O)C(C)(C)C,outcome,[1],inactive
same,outcome,[2],inactive
same,outcome,[3],inactive
Nc1c(Oc2ccccc2)cc(O)c2c1C(=O)c1ccccc1C2=O,outcome,[1],inactive
same,outcome,[2],inactive
same,outcome,[3],inactive
CC(C)N(C(=O)CCl)c1ccccc1,AC50,[1],3.67 µM (active)
same,outcome,[2],inactive
same,AC50,[3],3.53 µM (active)
Nc1ccc(N)cc1,outcome,[1],inactive
same,outcome,[2],inactive
same,outcome,[3],inactive
OCCCCO,outcome,[10],inactive
same,outcome,[11],inactive
same,outcome,[12],inactive
same,outcome,[13],inactive
same,outcome,KRT18 (gene 3875),inactive
same,outcome,[14],inactive
same,outcome,[15],inactive
same,outcome,[16],inactive
same,outcome,[17],inactive
same,outcome,[18],inactive
same,outcome,[19],inactive
[Cl][Sn]([c]1ccccc1)([c]1ccccc1)[c]1ccccc1,AC50,[1],1.36 µM (active)
same,AC50,[2],0.423 µM (active)
same,AC50,[3],0.355 µM (active)
O=C(Cc1ccccc1)OCCc1ccccc1,outcome,[10],inactive
same,outcome,[11],inactive
same,outcome,[12],inactive
same,outcome,[13],inactive
same,outcome,KRT18 (gene 3875),inactive
same,outcome,[14],inactive
same,outcome,[15],inactive
same,outcome,[16],inactive
same,outcome,[17],inactive
same,outcome,[18],inactive
same,outcome,[19],inactive
